# Values joined by “and” are separate entries in the source; they are usually repeats but may differ in a detail not shown here. Identical values can stand only once. Out of some 5,500 compounds screened, about 2,000 (36%) were called active. Roughly 18% stayed inconclusive and do not appear here. This is one part of the list. Values without a mark were called inactive. Cut-off read from the data, not from the text of the source: active = normalized growth mostly below about 0.91 (no sharp cut-off); inconclusive = no clear call, values can overlap the other calls; inactive = mostly above about 0.92.
# Assay: chemical genetic growth profiling, strain panel (AID 1159580);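 note: tested at 20 µM; growth read once vehicle control cultures reached saturation at 30 °C; 1 = growth at the plate median or of vehicle wells; lower values mean less growth of the strain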
# Conditions: S. cerevisiae deletion strains, growth OD
compound,measurement,setting,value
c1ccc2c(c1)CN1CCCC1=N2,normalized growth,"locus YAL021C, strain ccr4, hits give low values",0.998
same,normalized growth,"locus YAL026C, strain drs2, hits give low values",1
same,normalized growth,"locus YAL030W, strain snc1, hits give low values",1
same,normalized growth,"locus YBL061C, strain skt5, hits give low values",0.999
same,normalized growth,"locus YBR009C, strain hhf1, hits give low values",0.987
same,normalized growth,"locus YBR021W, strain FUR4, hits give low values",1.19 [resistant] (active)
same,normalized growth,"locus YBR023C, strain chs3, hits give low values",1
same,normalized growth,"locus YBR171W, strain sec66, hits give low values",1
same,normalized growth,"locus YBR229C, strain ROT2, hits give low values",1.01
same,normalized growth,"locus YBR231C, strain swc5, hits give low values",0.997
same,normalized growth,"locus YBR279W, strain paf1, hits give low values",0.996
same,normalized growth,"locus YCL011C, strain gbp2, hits give low values",1.01
same,normalized growth,"locus YCL016C, strain dcc1, hits give low values",0.997
same,normalized growth,"locus YCL029C, strain bik1, hits give low values",0.972
same,normalized growth,"locus YCL061C, strain MRC1, hits give low values",1.01
same,normalized growth,"locus YCL069W, strain vba3, hits give low values",1
same,normalized growth,"locus YCR088W, strain abp1, hits give low values",0.998
same,normalized growth,"locus YDL005C, strain med2, hits give low values",0.993
same,normalized growth,"locus YDL035C, strain GPR1, hits give low values",1.03
same,normalized growth,"locus YDL040C, strain nat1, hits give low values",1
same,normalized growth,"locus YDL074C, strain BRE1, hits give low values",1.01
same,normalized growth,"locus YDL101C, strain DUN1, hits give low values",0.99
same,normalized growth,"locus YDL134C, strain PPH21, hits give low values",1.01
same,normalized growth,"locus YDL185W, strain tfp1, hits give low values",0.971
same,normalized growth,"locus YDL192W, strain arf1, hits give low values",0.985
same,normalized growth,"locus YDR001C, strain nth1, hits give low values",0.992
same,normalized growth,"locus YDR069C, strain doa4, hits give low values",1
same,normalized growth,"locus YDR101C, strain arx1, hits give low values",0.978
same,normalized growth,"locus YDR137W, strain rgp1, hits give low values",1.01
same,normalized growth,"locus YDR150W, strain NUM1, hits give low values",0.998
same,normalized growth,"locus YDR159W, strain sac3, hits give low values",0.991
same,normalized growth,"locus YDR162C, strain NBP2, hits give low values",1.02
same,normalized growth,"locus YDR195W, strain ref2",0.968
same,normalized growth,"locus YDR297W, strain sur2, hits give low values",1
same,normalized growth,"locus YDR318W, strain mcm21, hits give low values",0.988
same,normalized growth,"locus YDR334W, strain swr1, hits give low values",0.999
same,normalized growth,"locus YDR335W, strain msn5, hits give low values",1.01
same,normalized growth,"locus YDR388W, hits give low values",0.989
same,normalized growth,"locus YDR392W, strain spt3, hits give low values",0.919
same,normalized growth,"locus YDR502C, strain sam2, hits give low values",0.988
same,normalized growth,"locus YEL003W, strain gim4, hits give low values",0.999
same,normalized growth,"locus YEL037C, strain rad23, hits give low values",0.999
same,normalized growth,"locus YEL061C, strain CIN8 (second series), hits give low values",0.996
same,normalized growth,"locus YEL061C, strain CIN8, hits give low values",1
same,normalized growth,"locus YER015W, strain faa2, hits give low values",0.998
same,normalized growth,"locus YER016W, strain bim1, hits give low values",1
same,normalized growth,"locus YER110C, hits give low values",0.967
same,normalized growth,"locus YER111C, strain swi4, hits give low values",1
same,normalized growth,"locus YER155C, strain BEM2 (second series), hits give low values",1
same,normalized growth,"locus YER155C, strain BEM2, hits give low values",0.993
same,normalized growth,"locus YER167W, strain BCK2, hits give low values",1
same,normalized growth,"locus YFR010W, strain ubp6, hits give low values",1
same,normalized growth,"locus YGL078C, strain dbp3, hits give low values",0.993
same,normalized growth,"locus YGL086W, strain mad1, hits give low values",0.967
same,normalized growth,"locus YGL167C, strain pmr1, hits give low values",0.995
same,normalized growth,"locus YGL173C, strain kem1, hits give low values",0.997
same,normalized growth,"locus YGL227W, strain vid30, hits give low values",0.993
same,normalized growth,"locus YGL240W, strain doc1, hits give low values",1.01
same,normalized growth,"locus YGL248W, strain PDE1, hits give low values",1
same,normalized growth,"locus YGL253W, strain hxk2, hits give low values",1
same,normalized growth,"locus YGR078C, strain PAC10, hits give low values",1.01
same,normalized growth,"locus YGR135W, strain pre9, hits give low values",0.998
same,normalized growth,"locus YGR229C, strain SMI1, hits give low values",1.03
same,normalized growth,"locus YGR252W, strain gcn5, hits give low values",1.1
same,normalized growth,"locus YHR013C, strain ard1, hits give low values",0.983
same,normalized growth,"locus YHR027C, strain rpn1, hits give low values",1.01
same,normalized growth,"locus YHR030C, strain SLT2, hits give low values",1.01 and 0.994
same,normalized growth,"locus YHR079C, strain IRE1 (second series), hits give low values",0.97
same,normalized growth,"locus YHR079C, strain IRE1, hits give low values",1.02
same,normalized growth,"locus YHR094C, strain hxt1, hits give low values",0.991
same,normalized growth,"locus YHR129C, strain ARP1, hits give low values",0.995
same,normalized growth,"locus YHR142W, strain chs7, hits give low values",1.01
same,normalized growth,"locus YHR200W, strain rpn10, hits give low values",0.979
same,normalized growth,"locus YIL066C, strain RNR3, hits give low values",1.01
same,normalized growth,"locus YIL073C, strain SPO22, hits give low values",0.906
same,normalized growth,"locus YIL125W, strain kgd1, hits give low values",0.989
same,normalized growth,"locus YIR030C, strain dcg1, hits give low values",0.985
same,normalized growth,"locus YJL092W, strain hpr5, hits give low values",0.995
same,normalized growth,"locus YJL095W, strain BCK1 (second series), hits give low values",1
same,normalized growth,"locus YJL095W, strain BCK1, hits give low values",1 and 0.988
same,normalized growth,"locus YJL115W, strain asf1, hits give low values",1
same,normalized growth,"locus YJL129C, strain trk1, hits give low values",1.01
same,normalized growth,"locus YJL134W, strain LCB3, hits give low values",1.01
same,normalized growth,"locus YJL154C, strain vps35, hits give low values",0.996
same,normalized growth,"locus YJL164C, strain tpk1, hits give low values",1.01
same,normalized growth,"locus YJL166W, strain qcr8, hits give low values",1
same,normalized growth,"locus YJL168C, strain set2, hits give low values",0.98
same,normalized growth,"locus YJL187C, strain SWE1 (second series), hits give low values",0.99
same,normalized growth,"locus YJL187C, strain SWE1, hits give low values",1
same,normalized growth,"locus YJR043C, strain POL32, hits give low values",1.06
same,normalized growth,"locus YJR066W, strain TOR1, hits give low values",0.989
same,normalized growth,"locus YKL009W, strain mrt4, hits give low values",0.955
same,normalized growth,"locus YKL068W, hits give low values",0.984
same,normalized growth,"locus YKL085W, strain MDH1 (second series), hits give low values",0.981
same,normalized growth,"locus YKL085W, strain MDH1, hits give low values",0.981
same,normalized growth,"locus YKL160W, strain elf1, hits give low values",1
same,normalized growth,"locus YKL190W, strain CNB1, hits give low values",1.01
same,normalized growth,"locus YKR001C, strain vps1, hits give low values",0.98
same,normalized growth,"locus YKR026C, strain gcn3, hits give low values",0.992
same,normalized growth,"locus YKR091W, strain srl3, hits give low values",0.994
same,normalized growth,"locus YLL001W, strain dnm1, hits give low values",0.988
same,normalized growth,"locus YLL026W, hits give low values",0.996
same,normalized growth,"locus YLL041C, strain sdh2, hits give low values",0.996
same,normalized growth,"locus YLR027C, strain aat2, hits give low values",1.01
same,normalized growth,"locus YLR039C, strain RIC1, hits give low values",1.01
same,normalized growth,"locus YLR058C, strain SHM2, hits give low values",1
same,normalized growth,"locus YLR102C, strain apc9, hits give low values",0.981
same,normalized growth,"locus YLR113W, strain HOG1, hits give low values",0.973
same,normalized growth,"locus YLR221C, strain rsa3, hits give low values",0.999
same,normalized growth,"locus YLR258W, strain gsy2, hits give low values",1
same,normalized growth,"locus YLR262C, strain YPT6 (second series), hits give low values",1.02
same,normalized growth,"locus YLR262C, strain YPT6, hits give low values",1.04
same,normalized growth,"locus YLR268W, strain sec22, hits give low values",0.951
same,normalized growth,"locus YLR320W, strain mms22, hits give low values",1.01
same,normalized growth,"locus YLR330W, strain CHS5, hits give low values",0.996
same,normalized growth,"locus YLR342W, strain FKS1 (second series), hits give low values",1.08
same,normalized growth,"locus YLR342W, strain FKS1, hits give low values",1.01
same,normalized growth,"locus YLR357W, strain rsc2, hits give low values",0.991
same,normalized growth,"locus YLR370C, strain arc18, hits give low values",1.01
same,normalized growth,"locus YLR371W, strain rom2, hits give low values",0.965
same,normalized growth,"locus YLR384C, strain iki3, hits give low values",0.988
same,normalized growth,"locus YLR418C, strain cdc73, hits give low values",1
same,normalized growth,"locus YML016C, strain PPZ1, hits give low values",1
same,normalized growth,"locus YML032C, strain rad52, hits give low values",1.01
same,normalized growth,"locus YML120C, strain ndi1, hits give low values",1.01
same,normalized growth,"locus YML124C, strain tub3, hits give low values",1
same,normalized growth,"locus YMR058W, strain fet3, hits give low values",1
same,normalized growth,"locus YMR078C, strain ctf18, hits give low values",0.959
same,normalized growth,"locus YMR125W, strain sto1, hits give low values",1.01
same,normalized growth,"locus YMR129W, hits give low values",0.976
same,normalized growth,"locus YMR205C, strain PFK2, hits give low values",0.99
same,normalized growth,"locus YMR223W, strain ubp8, hits give low values",0.992
same,normalized growth,"locus YMR231W, strain pep5, hits give low values",0.996
same,normalized growth,"locus YMR263W, strain SAP30, hits give low values",0.991
same,normalized growth,"locus YMR307W, strain GAS1, hits give low values",1.21
same,normalized growth,"locus YNL067W, strain RPL9B, hits give low values",0.979
same,normalized growth,"locus YNL071W, strain lat1, hits give low values",1.01
same,normalized growth,"locus YNL153C, strain GIM3, hits give low values",1
same,normalized growth,"locus YNL183C, strain NPR1, hits give low values",0.967
same,normalized growth,"locus YNL209W, strain ssb2, hits give low values",1
same,normalized growth,"locus YNL233W, strain BNI4, hits give low values",1
same,normalized growth,"locus YNL248C, strain rpa49, hits give low values",1.01
same,normalized growth,"locus YNL250W, strain rad50, hits give low values",0.937
same,normalized growth,"locus YNL271C, strain bni1, hits give low values",0.989
same,normalized growth,"locus YNL298W, strain CLA4, hits give low values",0.996
same,normalized growth,"locus YNL307C, strain MCK1, hits give low values",0.972
same,normalized growth,"locus YNL322C, strain KRE1 (second series), hits give low values",1
same,normalized growth,"locus YNR049C, strain mso1, hits give low values",1
same,normalized growth,"locus YNR052C, strain pop2, hits give low values",0.992
same,normalized growth,"locus YOL006C, strain TOP1, hits give low values",0.918
same,normalized growth,"locus YOL012C, strain htz1",0.782
same,normalized growth,"locus YOL147C, strain pex11, hits give low values",0.995
same,normalized growth,"locus YOR001W, strain rrp6, hits give low values",1
same,normalized growth,"locus YOR061W, strain CKA2, hits give low values",0.998
same,normalized growth,"locus YOR069W, strain VPS5, hits give low values",0.998
same,normalized growth,"locus YOR070C, strain gyp1, hits give low values",0.993
same,normalized growth,"locus YOR080W, strain dia2, hits give low values",0.992
same,normalized growth,"locus YOR083W, strain WHI5, hits give low values",1
same,normalized growth,"locus YOR106W, strain vam3, hits give low values",1.02
same,normalized growth,"locus YOR136W, strain idh2, hits give low values",0.976
same,normalized growth,"locus YOR144C, strain elg1, hits give low values",1.01
same,normalized growth,"locus YOR184W, strain ser1, hits give low values",0.992
same,normalized growth,"locus YOR231W, strain MKK1, hits give low values",1.02
same,normalized growth,"locus YOR265W, strain rbl2, hits give low values",1.01
same,normalized growth,"locus YOR270C, strain vph1, hits give low values",1.02
same,normalized growth,"locus YOR290C, strain snf2, hits give low values",0.955
same,normalized growth,"locus YOR316C, strain cot1, hits give low values",0.98
same,normalized growth,"locus YPL051W, strain arl3, hits give low values",1.01
same,normalized growth,"locus YPL055C, strain LGE1, hits give low values",1
same,normalized growth,"locus YPL078C, strain atp4, hits give low values",1.01
same,normalized growth,"locus YPL106C, strain sse1, hits give low values",1.02
same,normalized growth,"locus YPL240C, strain hsp82, hits give low values",0.992
same,normalized growth,"locus YPL256C, strain CLN2, hits give low values",1
same,normalized growth,"locus YPR119W, strain clb2, hits give low values",0.966
same,normalized growth,"locus YPR141C, strain kar3, hits give low values",0.969
same,normalized growth,"locus YPR163C, strain tif3, hits give low values",0.997
same,normalized growth,"locus YPR167C, strain met16, hits give low values",0.976
same,normalized growth,"strain wtn01, hits give low values",0.957

# Source: PubChem BioAssay AID1159580 (chemical genetic matrix, 2015)
